29 compounds from PubChem BioAssay (NCI) can be followed below.

Assay in all cases: NCI-60 one-dose screen, 48 h (100 = growth as untreated, 0 = no growth, -100 = all killed)
Conditions in all cases: 10 µM unless noted

Experiment [1] concerns T-47D breast.
Experiment [2] deals with BT-549 breast.
The subject of experiment [3] is MDA-MB-435 melanoma.
Experiment [4] concerns SW-620 colon.
For experiment [5], the system named is MCF7 breast.
The test system of experiment [6] is HCT-116 colon.
The subject of experiment [7] is HCC-2998 colon.
For experiment [8], the system named is KM12 colon.

About 83,000 compounds went through this panel and 20% of them were active in at least one assay; those are over-represented in the sample as a whole.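 Cells were grown in 96-well plates and exposed to the test compound at a single concentration for 48 hours; results are reported as percent growth, with values below 10 considered active.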 Values without a mark were called inactive. Calls of active or inactive are those of the source.

Regarding `Cc1ccc(NC(=O)Cn2cc(CN3CCN(c4ccnc5cc(Cl)ccc45)CC3)nn2)cc1`, the growth in experiment [1] is 86.5%; in experiment [2], 81.5%; in experiment [3], 94.5%; in experiment [4], 88.6%; in experiment [5], 79.4%; in experiment [6], 96.9%. The growth was 97.3% in experiment [7] and 85.8% in experiment [8].
Turning to `Oc1c(Br)cc(Br)c2ccc(Cn3cc(-c4ccc(C(F)(F)F)cc4)nn3)nc12`, the growth was 46.2% in experiment [1]; 72.6% in experiment [2]; 48.2% in experiment [3]; -16.3% (active) in experiment [4]; 27.9% in experiment [5]; -0.0235% (active) in experiment [6]. In addition, the growth in experiment [7] is 117%; in experiment [8], 104%.
On to `CN(c1cc2ncc(=O)[nH]c2cc1NC(N)=NCc1ccc(Cl)cc1)C1CCCCC1`, for which the growth in experiment [1] is 47.6%; in experiment [2], 82%; in experiment [3], 40.2%; in experiment [4], 6.15% (active); in experiment [5] it was -44.2% (active); in experiment [6] it was 24.9%. Further, the figures for the growth in experiment [7] and in experiment [8] were -10.5% (active) and 28.7%, respectively.
Take `c1cnc2c(-c3nc4ccc5[nH]ncc5c4c4c3CCCC4)c[nH]c2c1`: the growth in experiment [1] is 38.1%; in experiment [2] it was 72.5%; in experiment [3] it was 51.9%; in experiment [4], 18.9%; in experiment [5], 9.3% (active); in experiment [6], 0.564% (active). Further, the growth in experiment [7] was 54.7%; in experiment [8], 26.9%.
Regarding `Oc1c(I)cc(I)cc1CNCc1ccccn1`, the growth in experiment [1] was 14.8%; in experiment [2] it was 36.7%; in experiment [3] it was 46.8%; in experiment [4], 33.2%; in experiment [5], 28.7%; in experiment [6], 26.4%. The growth was 49.3% in experiment [7] and 41.1% in experiment [8].
For the compound `Cc1ccc(C[P+](c2ccccc2)(c2ccccc2)c2ccccc2)cc1`, the growth in experiment [1] is 1.57% (active); in experiment [2] it was 0.272% (active); in experiment [3], 4.92% (active); in experiment [4], 10.9%; in experiment [5], 10.9%; in experiment [6], 2.21% (active). The growth in experiment [7] was -26.4% (active); in experiment [8] it was -12.9% (active).
`COc1ccc(-c2ccc(=O)oc2-c2cc(OC)c(OC)c(OC)c2)cc1O`: the growth is 67.8% in experiment [1]; 5.78% (active) in experiment [2]; -37.5% (active) in experiment [3]; 9.8% (active) in experiment [4]; 1.84% (active) in experiment [5]; -67.4% (active) in experiment [6]. The growth in experiment [7] was -2.78% (active); in experiment [8], 1.71% (active).
As to `COc1ccc(OC)c(-c2nc(SCC(=O)c3ccc(C#N)cc3)[nH]c(=O)c2C#N)c1`, the growth in experiment [1] was 117%; in experiment [2], 99.4%; in experiment [3], 100%; in experiment [4] it was 98.6%; in experiment [5] it was 100%; in experiment [6] it was 95%. The values for the growth in experiment [7] and in experiment [8] were 95.9% and 91.8%, respectively.
For `CC(=O)Oc1ccc(/C(=C(\C)c2ccc(Cl)cc2)c2ccc(OCCN3CCCCC3)cc2)cc1`, the growth in experiment [1] was 29.8%; in experiment [2] it was 73.5%; in experiment [3], -5.9% (active); in experiment [4], 66.7%; in experiment [5] it was 3.38% (active); in experiment [6], 32.4%. In addition, the growth is -4.12% (active) in experiment [7] and 24% in experiment [8].
Consider `CC(=O)/C(=C\c1c(-c2ccccc2)[nH]c2ccccc12)S(C)(=O)=O`, for which the growth was 1.27% (active) in experiment [1]; 4.06% (active) in experiment [2]; -42.7% (active) in experiment [3]; 13.7% in experiment [4]; 6.97% (active) in experiment [5]; 21.2% in experiment [6]. Further, the growth in experiment [7] was 36.8%; in experiment [8], 4.04% (active).
As to `COc1ccc(C/C(C)=C(\c2ccc(Cl)cc2)c2ccc(OCCN3CCCCC3)cc2)cc1`, the growth in experiment [1] was 75.1%; in experiment [2] it was 96.7%; in experiment [3], 102%; in experiment [4] it was 88.4%; in experiment [5], 81.7%; in experiment [6], 100%. Besides, the growth in experiment [7] is 98.5%; in experiment [8], 104%.
`Cc1cc(=O)n(C(=O)Nc2ccccc2Cl)c2cc(O)ccc12`: the growth in experiment [1] is 97.1%; in experiment [2] it was 94.4%; in experiment [3] it was 104%; in experiment [4] it was 93.7%; in experiment [5] it was 101%; in experiment [6] it was 101%. The growth was 98.5% in experiment [7] and 98.1% in experiment [8].
With `O=C(N/N=C/c1ccc(Cl)cc1)c1[nH]c2ccc(Cl)cc2c1-c1ccccc1`, the growth in experiment [1] is 73.9%; in experiment [2], 10.2%; in experiment [3], -33.3% (active); in experiment [4] it was 37.5%; in experiment [5] it was 13.5%; in experiment [6], 7.64% (active). Moreover, the results for the growth in experiment [7] and in experiment [8] were 26.4% and 4.94% (active), respectively.
For the compound `O=C(CSc1nnc(-c2cnccn2)n1-c1ccccc1)c1ccc(Cl)cc1`, the growth in experiment [1] is 85.9%; in experiment [2], 91.6%; in experiment [3] it was 106%; in experiment [4], 106%; in experiment [5], 94.1%; in experiment [6], 95.4%. Besides, the results for the growth in experiment [7] and in experiment [8] were 108% and 94.8%, respectively.
With `Clc1cc(Cl)c(Cl)c(-c2nnc(SCc3ccncc3Br)o2)c1`, the growth in experiment [1] was 96.1%; in experiment [2], 99%; in experiment [3], 98.4%; in experiment [4] it was 96.5%; in experiment [5] it was 91.8%; in experiment [6], 88.8%. Moreover, the growth in experiment [7] is 58.6%; in experiment [8] it was 96.2%.
As for `O=C(CN1CCCCC1)Nc1nc(-c2cc3ccccc3oc2=O)cs1`, the growth is 87.7% in experiment [1]; 100% in experiment [2]; 104% in experiment [3]; 99.2% in experiment [4]; 88.7% in experiment [5]; 101% in experiment [6]. Also, the growth in experiment [7] was 104%; in experiment [8], 99.9%.
Take `O=C1c2c(c3c4ccccc4[nH]c3c3ccc4ccccc4c23)C(=O)N1CCN1CCNCC1`: the growth in experiment [1] was 55.8%; in experiment [2] it was 93.5%; in experiment [3] it was 80.9%; in experiment [4] it was -54.9% (active); in experiment [5], 23%; in experiment [6], -81.3% (active). Besides, the growth is 73.7% in experiment [7] and 36.3% in experiment [8].
For the compound `COc1ccc(-c2ccc(-c3ccc(C(=N)N)cc3)s2)cc1Cl`, the growth in experiment [1] is 42.6%; in experiment [2] it was 93.7%; in experiment [3], -65.2% (active); in experiment [4] it was -71.9% (active); in experiment [5], -65.5% (active); in experiment [6] it was -52.8% (active). Also, the growth in experiment [7] was -37.8% (active); in experiment [8], -73.2% (active).
Turning to `CSc1nc2ccccc2cc1/C=[N+](\[O-])c1ccccc1`, the growth in experiment [1] was 61.6%; in experiment [2], 66.1%; in experiment [3], 45.9%; in experiment [4], 28.9%; in experiment [5], 24.9%; in experiment [6], 10.4%. The growth in experiment [7] was 110%; in experiment [8], 100%.
Regarding `Cn1ccnc1C(=O)/C=C/c1ccc(C(=O)Nc2ccc(Cl)cc2)cc1`, the growth was 9.37% (active) in experiment [1]; -7.95% (active) in experiment [2]; 23.8% in experiment [3]; -46.8% (active) in experiment [4]; 12.6% in experiment [5]; -49% (active) in experiment [6]. Moreover, the growth was -10.1% (active) in experiment [7] and -49.8% (active) in experiment [8].
On to `O=S(=O)(NCCCNc1nccc(-c2c(-c3ccc(F)c(O)c3)nc3occn23)n1)c1ccc(Cl)cc1`, for which the growth in experiment [1] was 69.1%; in experiment [2] it was 79.4%; in experiment [3], 27.6%; in experiment [4], 97.8%; in experiment [5], 55.9%; in experiment [6], 32.8%. The values for the growth in experiment [7] and in experiment [8] were 85.7% and 70.2%, respectively.
As for `Cn1c(I)c(C#CCO[Si](C)(C)C(C)(C)C)c(=O)[nH]c1=O`, the growth in experiment [1] was 61.9%; in experiment [2] it was 97.1%; in experiment [3] it was 97.4%; in experiment [4], 11.4%; in experiment [5] it was 88%; in experiment [6], 94.6%. The growth in experiment [7] is 99.7%; in experiment [8], 107%.
Take `Nc1nc2ccccc2c2c(=O)c3cccc(Cl)c3sc12`: the growth in experiment [1] was 38.7%; in experiment [2], 99.2%; in experiment [3], 96.9%; in experiment [4], 89%; in experiment [5] it was 12.2%; in experiment [6], 64.8%. In addition, the results for the growth in experiment [7] and in experiment [8] were 63% and 89.8%, respectively.
Regarding `CCC1=C[C@@H]2C[C@]3(C(=O)OC)c4[nH]c5ccccc5c4CC[N@+](CC(=O)Nc4cc5c(cc4OC)N(C)[C@H]4[C@@](O)(C(=O)OC)[C@H](OC(C)=O)[C@]6(CC)C=CCN7CC[C@]54[C@@H]76)(C2)[C@H]13`, the growth in experiment [1] was 105%; in experiment [2] it was 111%; in experiment [3] it was 105%; in experiment [4] it was 100%; in experiment [5], 103%; in experiment [6], 102%. Besides, the growth in experiment [7] was 110%; in experiment [8], 104%.
Consider `N#Cc1nc(-c2ccc(F)cc2)oc1S(=O)(=O)N1CCOCC1`, for which the growth in experiment [1] is -6.45% (active); in experiment [2], 98.5%; in experiment [3], 79.8%; in experiment [4], -77.9% (active); in experiment [5] it was 30.4%; in experiment [6], -18.4% (active). For the same compound, the results for the growth in experiment [7] and in experiment [8] were 106% and 102%, respectively.
Consider `C=CCSc1nnc(NC(=O)CCl)s1`, for which the growth was 90.3% in experiment [1]; 79% in experiment [2]; 90.8% in experiment [3]; 105% in experiment [4]; 90.1% in experiment [5]; 86.3% in experiment [6]. The growth in experiment [7] is 130%; in experiment [8], 95.3%.
`C#CCOc1cccc(Nc2ncnc3cc(NC(=O)C=C)ccc23)c1`: the growth in experiment [1] is 8.13% (active); in experiment [2] it was 7.82% (active); in experiment [3] it was -1.49% (active); in experiment [4], 12.1%; in experiment [5] it was 20.4%; in experiment [6] it was 2.37% (active). Further, the growth in experiment [7] was 60.7%; in experiment [8], 24.6%.
Turning to `CSc1nc(N)c(NS(=O)(=O)c2ccc(C(C)=O)cc2)c(=O)[nH]1`, the growth in experiment [1] was 102%; in experiment [2], 98.4%; in experiment [3] it was 102%; in experiment [4], 102%; in experiment [5], 85.9%; in experiment [6], 92.7%. The growth in experiment [7] was 112%; in experiment [8] it was 103%.
As to `CN1CCN(c2cc(Nc3cc(C4CC4)[nH]n3)nc(Nc3ccc(CC(=O)NCc4cccc(F)c4)cc3)n2)CC1`, the growth in experiment [1] is 64.5%; in experiment [2] it was 43.2%; in experiment [3] it was 24.9%; in experiment [4], 11.5%; in experiment [5], 20%; in experiment [6], 8.53% (active). Besides, the results for the growth in experiment [7] and in experiment [8] were 35.1% and 9.2% (active), respectively.
